Screens as filed in PubChem BioAssay.
This is a sample that favours compounds with a hit; in the whole collection about 10% have one here.
BAZ2B inh: qHTS Assay for Inhibitors of BAZ2B | Bromodomain adjacent to zinc finger domain protein 2B (Homo sapiens), Q9UIF8 | AlphaScreen BAZ2B-H3K14Ac peptide displacement | Potency, µM (doses to about 114 µM), without a hit: at the top dose activity change, negative = inhibition, hits mostly inhibitors | 4.4% of 360,000 active; further: potency means the concentration at half of the fitted maximal effect; on the % scale 0 is the no-effect control and ±100 the full control effect; nearly all actives have a fitted effect of over 60% in size
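BAZ2B 50 nM plus b-H3(5-23)K14Ac 50 nM, PBS pH 7.4/0.01% Tween-20, 30 min RT; compound added (max 110 uM), 30 min RT; streptavidin donor/Ni-chelate acceptor beads 10 ug/mL final, 20 min dark; AlphaScreen read.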
HP1b chromo inh: HTS for Inhibitors of HP1-beta Chromodomain Interactions with Methylated Histone Tails; Chromobox protein homolog 1 (Homo sapiens), P83916; AlphaScreen HP1-beta / biotin-H3K9me3 peptide binding; Potency, µM (top dose mostly 114 µM), for inactives: at the highest dose activity change, negative = inhibition, most hits filed as inhibitors; 0.56% of 390,000 active; AID 540317, 2011; further: potency means the concentration at half of the fitted maximal effect; nearly all actives have a fitted effect of over 70% in size
Target sequence (P83916 whole entry, looked up): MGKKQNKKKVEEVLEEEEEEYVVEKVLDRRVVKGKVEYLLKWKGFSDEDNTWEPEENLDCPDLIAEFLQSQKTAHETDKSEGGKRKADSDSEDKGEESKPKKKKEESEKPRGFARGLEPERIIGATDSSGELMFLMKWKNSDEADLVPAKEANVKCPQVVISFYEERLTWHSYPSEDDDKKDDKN
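AlphaScreen: HP1-beta (50 nM) preformed 30 min with biotin-H3(1-18)K9me3 peptide (50 nM) in PBS pH 7.4, 0.01% Tween-20. Compound added for 30 min at RT, then streptavidin donor/nickel chelate acceptor beads (10 ug/mL) for 30 min.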
CtBP-E1A inh: qHTS Assay for Inhibitors of the CtBP/E1A Interaction. CtBP / adenovirus E1A interaction (AlphaScreen). AlphaScreen GST-E1A/His-CtBP binding, 1536-well; stronger effect = lower value. activity change, % (test concentration not listed). 0.49% of 340,000 active; in the data active means activity change below about -65%; inconclusive means mostly about -30% to -63%; further: on the % scale 0 is the no-effect control and ±100 the full control effect
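In 5 uL wells, 23 nL compound meets equimolar GST-E1A and His-CtBP (5X stock 125 nM each) for 2 h, 37 °C. Beads (5X, 50 ug/mL) then 1 h, 37 °C, dark.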
JMJD2A Tudor: qHTS Assay for Inhibitors of JMJD2A-Tudor Domain; AlphaScreen JMJD2A-Tudor / H3K4me3 peptide binding; Potency, µM (highest dose often 114 µM), inactives show at the top dose activity change, negative = inhibition, hits mostly inhibitors; 4.4% of 390,000 active; AID 504339, 2011; further: potency means the concentration at half of the fitted maximal effect; on the % scale 0 is the no-effect control and ±100 the full control effect; nearly all actives have a fitted effect of over 50% in size
G9a inh: qHTS Assay for Inhibitors of Histone Lysine Methyltransferase G9a. Histone-lysine N-methyltransferase EHMT2 (Homo sapiens), Q96KQ7. G9a H3K9 monomethylation, AlphaScreen, 2 h. Potency, µM (top dose mostly 102 µM), inactives show at the top dose activity, negative = inhibition, actives largely listed as inhibitors. 8.8% of 350,000 active; further: potency means the concentration at half of the fitted maximal effect; on the % scale 0 is the no-effect control and ±100 the full control effect; nearly all actives have a fitted effect of over 75% in size
Target sequence (Q96KQ7 913-1193 limits assumed): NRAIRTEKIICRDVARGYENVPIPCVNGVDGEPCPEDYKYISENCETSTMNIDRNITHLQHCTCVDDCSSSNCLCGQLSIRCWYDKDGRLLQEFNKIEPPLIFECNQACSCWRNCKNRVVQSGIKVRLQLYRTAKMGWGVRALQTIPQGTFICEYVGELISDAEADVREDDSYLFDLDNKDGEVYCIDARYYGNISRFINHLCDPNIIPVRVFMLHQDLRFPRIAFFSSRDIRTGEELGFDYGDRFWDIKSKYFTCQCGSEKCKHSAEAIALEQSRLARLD
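Compounds were preincubated with 20 nM G9a for 15 min, after which biotinylated H3K9 peptide (500 nM) and SAM (20 uM) started a 2 h room-temperature reaction. Monomethylated product was quantified by antibody-based AlphaScreen chemiluminescence.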
Six1-Eya2 blk: qHTS Assay for Inhibitors of the Six1/Eya2 Interaction. AlphaScreen GST-Six1/His-Eya2 binding, biochemical; stronger effect = lower value. activity change, % (test concentration not listed). AID 651725, 2012. 0.56% of 360,000 active. Homeobox protein SIX1 (Homo sapiens) + Protein phosphatase EYA2 (Homo sapiens), …; in the data active means activity change below about -65%; inconclusive means mostly about -30% to -63%; further: on the % scale 0 is the no-effect control and ±100 the full control effect
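Compounds are tested against tagged Six1 and Eya2 proteins bridged by glutathione donor and nickel acceptor beads; after a one-hour incubation at 37 °C without light, AlphaScreen emission is recorded.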
* hit, by the source's call; ? = inconclusive; nt = not tested or not shown; [ ] = remark or other dose. Unless noted, the call rests on the fitted dose curve; in most records, active means well fitted inhibition curve with a large enough effect; inconclusive means small, poorly fitted or top-dose-only effect; inactive means no such curve, though single readings can be large or run the other way.

SMILES | BAZ2B inh | HP1b chromo inh | CtBP-E1A inh | JMJD2A Tudor | G9a inh | Six1-Eya2 blk
Cc1ccc(-n2c(SCC(=O)c3c(N)n(C4CC4)c(=O)[nH]c3=O)nnc2N2CCOCC2)cc1 | -1.8% | 21.1% | 4.1 | -5.4% | -36.7% | 7.7
CC[n+]1ccc(C)c2cc(P(=O)(c3ccccc3)c3ccccc3)ccc21 | 44.7µM* | ? | -15.1 | ? | ? | 3.1
Cc1ccc(-c2csc(N)n2)cc1 | nt | -17.1% | -7.7 | -34.5% | nt | -3.4
CCc1ccc(NC(=O)Cn2c(=O)n(Cc3nc(-c4ccccc4)no3)c(=O)c3cc4c(cc32)OCO4)cc1 | -3.0% | 29.9% | nt | 1.7% | -5.0%[59 µM] | nt
C/C(=N\N1C(=O)c2ccccc2NC1c1ccccc1)c1ccccc1O (configuration not stated) | -24.6% | 46.3% | nt | -4.3% | 14.1% | -3.6
COc1cccc(-c2nc(CS(=O)(=O)CC(=O)Nc3ccc(C)c(Cl)c3)c(C)o2)c1 | -1.7% | 21.1% | nt | 1.7% | -22.7%[59 µM] | nt
COCCCN1C(=O)C(O)=C(C(=O)c2ccco2)C1c1ccccc1 (configuration not stated) | ? | 10.7% | 0.6 | 50.1µM* | 10.4%[12.7 µM] | -5.1
CSc1nc(NCCN(C)C)c2sc3nc(-c4ccco4)c4c(c3c2n1)CCC4 | nt | ? | 1.5 | 89.1µM* | nt | -4.5
C=CCSc1nnc(NC(=O)C2=COCCO2)s1 | -5.6% | 33.0% | -0.6 | -12.4% | 35.5µM* | 2.3
O=C1C2C3C=CC(C2C(=O)N1c1ccc(O)cc1)C1C2C(=O)N(c4ccc(O)cc4)C(=O)C2C31 (configuration not stated) | -23.8% | 27.2% | -3.5 | -15.1% | 50.1µM* | -4.3
O=[N+]([O-])c1ccc(S(=O)(=O)N2CCN(Cc3ccco3)CC2)cc1 | 20µM* | 22.4µM* | -4.8 | 8.91µM* | ? | -1.8
C=CCNc1nc(-c2sc(NC(=O)CC)nc2C)cs1 | ? | -3.4% | -1.0 | -29.7% | 8.91µM* | -2.2
COc1ccc(NC(=O)CC2Nc3ccccc3NC2=O)c([N+](=O)[O-])c1 (configuration not stated) | -15.5% | 1.3% | 0.0 | -8.9% | 50.1µM* | 11.5
CCCN1Cc2cccc(C(=O)Nc3ccc4c(c3)OCO4)c2C1=O | ? | -6.4% | -0.3 | -13.6% | 10.5%[12.7 µM] | -2.3
COc1ccc(/C=N/N=C2/NC(=O)C(CC(=O)O)S2)cc1OCc1ccccc1Cl (configuration not stated) | 50.1µM* | -12.8% | -8.9 | ? | -12.9% | -4.9
COc1ccc(N2CCN(C(=O)c3ccc4[nH]c(C)c(C)c4c3)CC2)cc1 | 39.8µM* | 30.6% | nt | -5.4% | 17.7%[12.7 µM] | ?
COc1cccc(NC(=O)/C=C/c2ccccc2[N+](=O)[O-])c1 | ? | -8.0% | 6.8 | -17.3% | ? | -7.1
Cc1ccc(NC(=O)CN(CCc2ccccc2)S(=O)(=O)c2ccccc2)c(C)c1 | 5.3% | 48.3% | nt | 5.9% | -2.1%[59 µM] | nt
O=[N+]([O-])c1cccc(NC(=S)N2CCCC2)c1 | -13.0% | 50.1% | -0.1 | -9.0% | nt | 4.3
CCN(CC)CCCNc1oc(/C=C/c2ccc(OC)c(OC)c2)nc1C#N | -1.9% | 16.7% | nt | -14.8% | -8.4%[59 µM] | nt
CON=C(C(=O)NC1C(=O)N2C(C(=O)O)=C(CSc3nc(=O)c(=O)[nH]n3C)CSC12)c1csc(N)n1 (configuration not stated) | nt | -11.0% | -10.2 | 50.1µM* | nt | -24.8
Cc1ccc(CS(=O)(=O)c2ncc(Cl)c(C(=O)Nc3nc4ccc(C)cc4s3)n2)cc1 | -18.3% | 27.9% | nt | -24.8% | 4.5%[59 µM] | nt
Cc1ccc2nc(NNC(=O)c3ccc(S(=O)(=O)N4CCc5ccccc5C4)cc3)sc2c1 | 4.47µM* | 32.9% | -9.4 | ? | -3.2% | -9.8
Cn1nc(-c2ccc(N3CCCCC3)c(NC(=O)c3ccco3)c2)c2ccccc2c1=O | ? | -12.3% | 11.0 | -27.1% | 39.8µM* | 0.3
N#Cc1cccc(NC(=O)CNc2cccc(S(=O)(=O)N3CCCC3)c2)c1 | 2.7% | 61.9% | -18.4 | -22.0% | -33.0% | 3.7
SMILES | BAZ2B inh | HP1b chromo inh | CtBP-E1A inh | JMJD2A Tudor | G9a inh | Six1-Eya2 blk
COc1ccc(CCNC2CC(=O)N(CCc3ccccc3)C2=O)cc1 (configuration not stated) | 2.6% | 15.4% | 1.4 | -6.5% | 6.4%[12.7 µM] | 2.6
O=C(NC(=S)NNC(=O)c1cccs1)c1ccccc1 | 6.1% | 10.9% | 1.8 | -18.4% | 8.91µM* | -4.9
COc1cc(OC)nc(Oc2ccccc2/C=N/O)n1 | nt | 11.8% | nt | 44.7µM* | nt | 0.4
NS(=O)(=O)c1ccc(NNC(=O)c2cccs2)cc1 | -2.9% | 47.1% | -6.3 | 7.1% | 10µM* | 2.5
CCOC(=O)c1cccc(NC(=O)c2cc(CN3CCOCC3)on2)c1 | -8.1% | 25.4% | nt | -7.3% | 2.9%[59 µM] | nt
COc1ccc(Cl)cc1NC(=O)CN(C)C(=O)Cc1ccsc1 | -4.4% | 39.9% | 1.2 | -9.7% | 28.2µM* | 4.3
Cc1nn(-c2ccc(F)cc2)c(-n2cccc2)c1C(=O)NCCc1ccc(Cl)cc1 | -0.7% | 59.5% | nt | -5.2% | -3.4%[59 µM] | nt
COc1ccc(NC(=O)CN2CCN(CC(=O)Nc3ccccc3OC)CC2)c(OC)c1 | 0.3% | 36.8% | -0.9 | -6.4% | ? | -2.2
CC(=O)Nc1ccc(Nc2ccccc2)cc1 | -14.9% | 31.3% | 4.2 | -27.4% | nt | -1.8
Cc1ccc(-c2nc(C(=O)N3CCN(c4ccccc4)CC3)c3n2CCCCC3)cc1 | -4.4% | 35.0% | nt | -3.9% | 3.1%[59 µM] | nt
COc1ccc(CNC(=O)Nc2ccc3c(c2)N(C)C(=O)c2ccccc2S3)cc1 | -15.0% | 20.9% | nt | -25.2% | -31.8%[59 µM] | nt
O=C(CS(=O)c1ccc(C(F)(F)F)cc1[N+](=O)[O-])Oc1ccccc1 (configuration not stated) | ? | -37.2% | -1.7 | -16.8%[11.4 µM] | 50.1µM* | -1.8
Cc1ccc2cc(C(c3nnnn3C3CCCC3)N(Cc3ccco3)Cc3cccs3)c(=O)[nH]c2c1 (configuration not stated) | -6.1% | 9.6% | -10.5 | -7.1% | 28.2µM* | -11.4
CC(C)(C)c1ccc(C(=O)NC(=S)NNC(=O)c2cccs2)cc1 | -36.9% | -25.4% | -14.4 | ? | 39.8µM* | -2.3
Cc1sc2nc(CSC(C)C(=O)Nc3cc(S(C)(=O)=O)ccc3Cl)[nH]c(=O)c2c1C (configuration not stated) | -22.2% | 10.0% | 0.0 | -9.2% | 50.1µM* | 6.0
O=C(COc1ccc(Cl)cc1)Nc1c(-c2cccs2)nc2ccccn12 | -7.2% | 40.1% | 2.5 | -14.1% | -11.3% | -0.4
COc1cc(NC(=O)[C@H](C)NC(=O)N2CCn3c2nc2ccccc23)cc(OC)c1 | 50.1µM* | 39.7% | -0.2 | -24.3% | -11.5% | -7.0
